Data from PubChem BioAssay (Tox21).
Unmarked numbers belong to inactive results. Activity calls are given as the source filed them. The call rests on the fitted dose curve; in most records, active means well fitted curve in the direction sought with a large enough effect in the repeat runs; inconclusive means weak or mixed curves; inactive means flat fitted curve, though single readings scatter.

assay: qHTS assay to test for compound auto fluorescence at 460 nm (blue) in HEK293 cells (AID 720678); conditions: blue autofluorescence 405/460 nm; series mostly up to 91.3 µM
Description: National Center for Advancing Translational Sciences [NCATS]
NIH Chemical Genomics Center [NCGC]
U.S. Environmental Protection Agency [EPA]
National Institutes of Environmental Health Sciences [NIEHS]
National Toxicology Program [NTP]
U.S. Food and Drug Administration [FDA]
Compound auto fluorescence often interferes with screening of the compound library against various biological targets and signaling pathways. Some of these compounds may have fluorophoric properties. Such properties may interfere with the assay outputs resulting in false positives and/or negatives. To decrease such complications and ensure the compound activities are relevant in terms of biological response, the Tox21 10K compound library was screened for auto fluorescence.
From the fluorophores used as reporter signals in our screening assays, the auto fluorescence equivalencies of compounds against three fluorophores have been evaluated: Triamterene, Fluorescein and Rose Bengal sodium for blue, green and red fluorescence, respectively. The fluorescence intensities were measured using Excitation/Emission wavelengths at 405/460nm, 485/535nm and 540/590nm for blue, green and red labels, respectively. This assay includes the blue fluorescence data.
Tox21 Assay Protocol Summary:
2,000 HEK293 cells in 5 uL of culture medium containing 10% dialyzed FBS per well were dispensed into black wall/clear bottom 1536-well plates using a Multidrop Combi Dispenser (Thermo Scientific). The assay plates were incubated for 4-5 hr at 37C to allow cell attachment to the well bottom, followed by the transfer of 23 nL compound or DMSO vehicle by a pintool work station (Kalypsys, San Diego, CA). After the assay plates were incubated overnight at 37C and 5% CO2, fluorescence intensities in the assay plates were measured by an Envision (PerkinElmer, Shelton, CT) plate reader using three labels for measuring blue, green and red fluorescence at […] 460, 535 and 590nm respectively.
On the % scale 0 is the no-effect control and ±100 the full control effect.

SMILES | outcome | fluorescence, % of triamterene
CC(C)c1ccccc1O | inactive | 
Nc1cc(Cl)cc(S(=O)(=O)O)c1O | inactive | 
O=P(O)(O)OCC(O)CO (stereo not given) | inactive | 
CCCCCCCCCCCCCCCCI |  | 0.0613% [at 18.6 µM]
O=[Si]=O | inactive | 
CC(C)COC(=O)/C=C/c1ccccc1 | inactive | 
O=c1cc(O)c(Cl)c[nH]1 | inactive | 
C=COCCOCCOC=C | inactive | 
CCC(=O)OCCC(C)CCC=C(C)C (stereo not given) | inactive | 
F[Si-2](F)(F)(F)(F)F | inactive | 
Cc1ccc(S(=O)(=O)NC(=O)NC2CCCCCCC2)cc1 | inactive | 
Cc1ccccc1N1CCN(CCc2nnc3n2CCCC3)CC1 | inactive | 
CCCCC/C=C/CC(=O)OC | inactive | 
NS(=O)(=O)c1ccc(Cl)c(S(N)(=O)=O)c1 | inactive | 
CC(C)(CO)[C@@H](O)C(=O)NCCCO | inactive | 
CCC(C)(C)C1CCC(=O)CC1 | inactive | 
CCCC(C)CC (stereo not given) | inactive | 
CCCCCCCCCCCCC1CO1 (stereo not given) | inactive | 
NS(=O)(=O)c1ccccc1OC(F)(F)F | inactive | 
C=C(C)[C@@H]1CC[C@@H](C)C[C@@H]1O | inactive | 

SMILES | outcome | fluorescence, % of triamterene
Cc1ncc([N+](=O)[O-])n1CC(O)CCl (stereo not given) |  | -0.195% [at 18.6 µM]
CC(=O)Nc1ncc([N+](=O)[O-])s1 | inactive | 
C1CCN2C[C@@H]3C[C@@H](CN4CCCC[C@@H]34)[C@H]2C1 |  | 0.214% [at 18.6 µM]
CO[Si](CCCCl)(OC)OC | inactive | 
C[C@@H]1C[C@H]2[C@@H]3C[C@H](F)C4=CC(=O)C=C[C@]4(C)[C@@]3(F)[C@@H](O)C[C@]2(C)[C@@]1(O)C(=O)CO |  | -0.0057% [at 18.6 µM]
Cc1cccc(NC(=S)N(C)C)c1 | inactive | 
COc1ccc(N=Nc2cc(C)c(N=Nc3ccc(S(=O)(=O)O)cc3)cc2OC)cc1 | inactive | 
Cc1ccc2c(c1)c1c3n2CCNC3CCC1 (stereo not given) | inactive | 
CCOC(=O)CC#N | inactive | 
C=C(C)C(=O)OC1CC(C)CC(C)(C)C1 (stereo not given) | inactive | 
CC1(N)CCC(C(C)(C)N)CC1 (stereo not given) | inactive | 
CCS(=O)(=O)CCn1c([N+](=O)[O-])cnc1C |  | -0.271% [at 18.6 µM]
Cc1oc(=O)oc1CN1CCN(c2cc3c(cc2F)c(=O)c(C(=O)O)c2n3C(C)S2)CC1 (stereo not given) | inactive | 
CC1=CC[C@H](CC=O)C1(C)C | inactive | 
CCOC(=O)OCC/C(SC(=O)OCC)=C(\C)N(C=O)Cc1cnc(C)nc1N | inactive | 
NC(=O)C1(N2CCCCC2)CCN(CCCC(=O)c2ccc(F)cc2)CC1 | inactive | 
CC(C)COC(=O)COc1ccc(Cl)cc1Cl | inactive | 
Cc1cc(O)c2c(c1)C(=O)c1cccc(O)c1C2=O | inactive | 
BrC/C=C/CBr |  | 0.0974% [at 18.6 µM]
CCOC(=O)CC(CC(=O)OCC)(OC(C)=O)C(=O)OCC | inactive | 
